RECQ1 inh-1: blocks DNA unwinding by human RECQ1; 0.54% of 240,000 active; P46063; Potency, µM (series often up to 57.3 µM), for the others: at the highest dose activity, negative = inhibition, most hits filed as inhibitors; RECQ1 DNA unwinding, red fluorescence kinetic read; AID 2549;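 note: plate controls were vehicle for no effect and no enzyme for full effect; nearly all actives have a fitted effect of over 30% in size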
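50 nM RECQ1T1 preincubated 15 min with compound in Tris pH 8.0 buffer with MgCl2, DTT, Tween-20 and 2.5 ug/ml poly(dI-dC); started with 200 nM TAMRA/BHQ-2 forked duplex and 2 mM ATP. Unwinding read as fluorescence (525/598 nm), two reads 2 h apart.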
TRb SRC2 PPI: inhibitors of human thyroid hormone receptor beta-SRC2 interaction; P10828; TRbeta-SRC2 peptide binding, fluorescence polarization; receptor liganded with 1 µM T3; Potency, µM (titrated, usually from 106 µM), for the others: top-dose activity change, negative = inhibition, usual class: inhibitors; 0.065% of 280,000 active; AID 1469;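 note: plate controls were bound peptide for no effect and peptide without receptor for full effect; nearly all actives have a fitted effect of over 50% in size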
Target sequence (P10828 whole entry, looked up): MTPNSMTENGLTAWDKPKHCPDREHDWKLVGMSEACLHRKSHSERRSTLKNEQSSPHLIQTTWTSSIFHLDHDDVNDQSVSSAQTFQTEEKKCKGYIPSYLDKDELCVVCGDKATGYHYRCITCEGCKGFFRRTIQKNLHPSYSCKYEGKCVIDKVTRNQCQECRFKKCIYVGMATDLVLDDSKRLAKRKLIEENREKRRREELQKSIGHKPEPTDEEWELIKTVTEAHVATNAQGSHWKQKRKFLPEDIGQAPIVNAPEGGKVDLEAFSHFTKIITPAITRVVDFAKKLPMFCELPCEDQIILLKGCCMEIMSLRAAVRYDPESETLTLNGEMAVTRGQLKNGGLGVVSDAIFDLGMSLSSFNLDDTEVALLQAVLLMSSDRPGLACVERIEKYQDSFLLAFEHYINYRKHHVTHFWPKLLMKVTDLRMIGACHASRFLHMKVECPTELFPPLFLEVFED
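A fluorescence polarization screen tested compounds at multiple concentrations against complex formation between 0.6 uM TRb ligand-binding domain and 20 nM Texas Red SRC2 peptide, with 1 uM T3 present; readout after 5 hr.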
BLM inh-1: blocks DNA unwinding by human BLM helicase. P54132. recombinant BLM DNA unwinding, fluorescence dequenching. Potency, µM (titrated, usually from 56.1 µM), for the others: at the highest dose activity change, negative = inhibition, usual class: inhibitors. 0.2% of 350,000 active;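 note: plate controls were vehicle for no effect and no enzyme for full effect; nearly all actives have a fitted effect of over 35% in size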
TR SRC2 fluor cs: counter-screen for TRb-SRC2 inhibitors: fluorescence interference. TRb/SRC2 Texas Red total fluorescence interference. Potency, µM (top dose mostly 106 µM), without a hit: at the top dose fluorescence change, negative = quenching. 0.29% of 280,000 active. AID 1479; active = well fitted curve in either direction with a large enough effect; inconclusive = small, poorly fitted or top-dose-only effect
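Flags fluorescent or light-absorbing compounds by total fluorescence, S + 2P, at 555 nm excitation and 632 nm emission. Mixture: 20 nM Texas Red SRC2 peptide, 0.6 uM human TRb LBD, 1 uM T3, 5% DMSO; compound exposure 5 h at ambient temperature.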
WRN helicase inh: blocks human WRN helicase; Q14191; WRN helicase unwinding, fluorescent forked duplex, kinetic; Potency, µM (highest dose often 114 µM), inactives show top-dose activity change, negative = inhibition, hits mostly inhibitors; 0.46% of 360,000 active; AID 651768; note: nearly all actives have a fitted effect of over 55% in size
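Enzyme (20 nM final) and test compound sit together 15 min at room temperature before substrate addition. Substrate is a single-forked duplex oligonucleotide (100 nM) labelled with fluorophore and quencher, with 2 mM ATP; helicase unwinding raises red fluorescence, read kinetically.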
APEX1 inh: APE1 (human) endonuclease inhibition; recombinant APE1, TAMRA/BHQ-2 abasic DNA cleavage fluorescence; P27695; 0.35% of 350,000 active; Potency, µM (top dose mostly 65.8 µM), inactives show at the top dose activity change, negative = inhibition, hits mostly inhibitors;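 note: plate controls were vehicle for no effect and reference inhibitor for full effect; nearly all actives have a fitted effect of over 55% in size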
Target sequence (P27695 whole entry, looked up): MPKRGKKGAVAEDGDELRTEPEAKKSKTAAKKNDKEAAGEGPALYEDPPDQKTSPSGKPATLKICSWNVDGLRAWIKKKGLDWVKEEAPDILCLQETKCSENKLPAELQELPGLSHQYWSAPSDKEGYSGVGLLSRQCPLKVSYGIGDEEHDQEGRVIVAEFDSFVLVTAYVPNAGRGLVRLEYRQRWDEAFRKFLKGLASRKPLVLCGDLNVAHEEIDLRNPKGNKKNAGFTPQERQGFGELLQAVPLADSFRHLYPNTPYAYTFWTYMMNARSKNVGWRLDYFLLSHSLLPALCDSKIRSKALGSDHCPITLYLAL
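Substrate: short duplex with […] THF abasic site, 5'-TAMRA and 3'-BHQ-2, 50 nM final. APE1 at 0.75 nM, preincubated 15 min RT with compound. Fluorescence increase from first to third read measured activity.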
BLM inh-2: confirmation of inhibitors of human Bloom syndrome helicase BLM; shares compounds with BLM inh-1; AID 2585; Potency, µM, inactives show max response, negative = inhibition, hits mostly inhibitors; BLM DNA unwinding, fluorescence quenching, biochemical; 40% of 220 active;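 note: strand separation dequenches TAMRA so unwinding raises red fluorescence; series mostly up to about 69 µM; nearly all actives have a fitted effect of over 45% in size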
RECQ1 inh conf: confirmation of human RECQ1 helicase inhibitors | shares compounds with RECQ1 inh-1 | RECQ1 helicase DNA unwinding, fluorescence | Potency, µM (highest dose often 229 µM), inactives show at the top dose activity change, negative = inhibition, hits mostly inhibitors | 28% of 610 active | AID 2708; note: nearly all actives have a fitted effect of over 45% in size
ADP FP counter: ADP displacement flagged in RECQ1 inhibitor counter-screen; shares compounds with RECQ1 inh-1; ADP fluorescence polarization displacement counterscreen; Potency, µM (highest dose often 228 µM), for inactives: top-dose activity change, negative = inhibition, most hits filed as inhibitors; 27% of 530 active; note: nearly all actives have a fitted effect of over 45% in size
RECQ1 inh-2: RECQ1 helicase inhibition confirmed, round 2; shares compounds with RECQ1 inh-1; Potency, µM (series often up to 119 µM), for inactives: top-dose activity, negative = inhibition, hits mostly inhibitors; recombinant RECQ1 DNA unwinding, red fluorescence; AID 504841; 15% of 1,100 active; note: nearly all actives have a fitted effect of over 50% in size
Numbers without * were called inactive; i = inactive; ? = inconclusive; / = no result shown; ! = repeats disagree; [ ] = dose if it differs, or a comment. Only some compounds are listed: those with a hit (about 0.91% of all), similar ones and a draw of the others. Unless noted, calls come from the whole dose curve; as a rule, active = well fitted curve in the direction sought with a large enough effect; inconclusive = small, poorly fitted or top-dose-only effect, or another doubt; inactive = no such curve, though single readings can be large; an effect the other way counts as inactive or inconclusive. Unless noted, % is set by controls: 0 for no effect and ±100 for the full control effect; potency is the fitted concentration of half-maximal effect.

SMILES	RECQ1 inh-1	TRb SRC2 PPI	BLM inh-1	TR SRC2 fluor cs	WRN helicase inh	APEX1 inh	BLM inh-2	RECQ1 inh conf	RECQ1 inh-2	others
CC(C)CCCCCCCCCCCCCCC(=O)O	/	9%[201 µM]	/	-2%[201 µM]	/	/	/	/	/
CC1(C)CCC(=O)c2ccccc21	/	/	/	/	-19%	/	/	/	/
N#C/C(=C/C1=C(N2CCOCC2)C(=C/c2ccccc2)/CC1)C(=O)Nc1ccccc1F	/	/	/	/	-24%	/	/	/	/
CN(CCC#N)C(=O)COC(=O)c1c2c(nc3ccccc13)/C(=C/c1ccco1)CC2	16µM*	8%	14µM*	?	?	14µM*	?	/	?
Cc1cc(-c2nc3c4c5c(sc4[nH]c(=O)n3n2)CCC5)c(C)o1	13µM*	-5%	14µM*	?	?	?	11µM*	18µM*	?	ADP FP counter=?
CCOC(=O)c1sc2nc3c(SCC(=O)O)cc(C(=O)c4cc(F)ccc4O)cn3c(=O)c2c1C	?	30%	22µM*	-22%	-14%[11.6 µM]	8.9µM*	32µM*	/	7%
O=C1CCCC(O)=C1Sc1cc(Cl)c(Cl)cc1Cl	/	/	/	/	4%	/	/	/	/
Cc1ccc2nc(/C(C#N)=C/c3ccc(-c4cccc([N+](=O)[O-])c4)o3)[nH]c2c1	-9%	-5%	22µM*	-4%	?	5%	13µM*	/	/
Nc1c(C(=O)N/N=C/c2ccc([N+](=O)[O-])cc2)sc2nnc(-c3ccccc3)c(-c3ccccc3)c12	-2%	6%	-1%	-9%	-12%	-2%	/	/	/
COc1ccc(C2=Nn3c(nnc3-c3ccccc3Cl)SC2)cc1O[C@H]1CCOC1	/	/	/	/	/	-8%	/	/	/
COc1cc(/C=C(\C#N)c2nc3ccc(C)cc3[nH]2)c([N+](=O)[O-])cc1OC	i	-5%	-11%	1%	8%[57.1 µM]	-13%	/	/	/
CN(c1ccc(F)cc1)S(=O)(=O)c1ccc(Cl)c(C(=O)Nc2ccc3c(c2)CCC3)c1	32µM*	2%	-2%	2%	-22%	10%	/	/	-16%
O=C(O)c1ccccc1NC(=S)NC(=O)c1sc2ccccc2c1Cl	0%	6%	1%	0%	6%	1%	/	/	/
O=C(O)CSc1cc(C(=O)c2ccccc2O)cn2c(=O)c3c(-c4ccccc4)csc3nc12	-22%	17%	28µM*	-5%	?	-8%	?	/	/
CCOc1cccc(CNc2ccc(O)cc2)c1OCc1ccc(Cl)cc1	-9%	35µM*	28µM*	?	?	-11%	-11%	/	/
CCOC(=O)C(=CNc1ccc(-c2ccco2)c(Cl)c1)C(=O)OCC	?	-3%	-13%	-1%	-10%	-3%	/	/	-27%
O=C(N/N=C/c1cn(-c2cccs2)nc1-c1ccccc1)c1ccccc1Br	-9%	-16%	-7%	0%	?	-9%	/	/	/
Oc1ccc(NCc2ccccc2OCc2ccccc2F)cc1	-10%	35µM*!	28µM*!	9%[11.2 µM]	?	?	?	/	/
O=c1c(-c2cc(F)cc(F)c2)nc2cnc(N3CCNCC3)nc2n1Cc1ccc(F)cc1	?	/	35µM*	/	/	?	?	/	?
O=C(O)C1Nc2c(O)cccc2C2C=CCC12 (stereo unspecified)	4µM*	17%	4.5µM*	?	11µM*	3.5µM*	5.4µM*	?	/
Cc1[nH]c2ccccc2c1/C=N/NC(=O)c1cccc([N+](=O)[O-])c1	1.6µM*	2%	-8%	-4%	-11%[57.1 µM]	-11%	?	?	/	ADP FP counter=41%[91.9 µM]
Cc1ccc(SCC(=O)c2ccc(CC(=O)O)s2)cc1	25µM*	2%	25µM*	-6%	?	-12%	?	/	7%
Cc1c2oc3c(C)ccc(C(=O)N[C@@H]4C(=O)N[C@H](C(C)C)C(=O)N5CCC[C@H]5C(=O)N(C)CC(=O)N(C)[C@@H](C(C)C)C(=O)O[C@@H]4C)c3nc-2c(C(=O)N[C@@H]2C(=O)N[C@H](C(C)C)C(=O)N3CCC[C@H]3C(=O)N(C)CC(=O)N(C)[C@@H](C(C)C)C(=O)O[C@@H]2C)c(N)c1=O	3.5µM*	1%[201 µM]	?	0%[201 µM]	/	13µM*!	?	1.4µM*	/
Cc1ccc(NC(=O)CN2C(=O)N/C(=C\c3cccn3-c3ccc([S+](N)(=O)[O-])cc3)C2=O)cc1	/	/	/	/	/	7%	/	/	/
CCC(=O)N1CCc2cc(Br)cc(S(=O)(=O)CCC(=O)NCc3cccc(OC)c3)c21	/	-10%	1%	-1%	/	/	/	/	/
SMILES	RECQ1 inh-1	TRb SRC2 PPI	BLM inh-1	TR SRC2 fluor cs	WRN helicase inh	APEX1 inh	BLM inh-2	RECQ1 inh conf	RECQ1 inh-2	others
c1ccc(-c2nnc(-c3ccco3)o2)cc1	-4%	-4%	1%	2%	3%	-1%	/	/	/
CCOc1ccc(C(=O)Nc2ccc(-c3nc4ccccc4[nH]3)cc2)cc1[N+](=O)[O-]	7.9µM*	6%	-15%	0%	?	0%	?	?	?
CCOc1ccc(CCNC(=O)c2nc(-c3cccc(F)c3)n3c2CCCCC3)cc1OCC	/	-27%	0.16µM*	63µM*[quencher]	/	/	-7%	/	/
O=C(CCCOc1ccccc1)Nc1ccccc1C(F)(F)F	-4%	-5%	-10%	6%	-11%	1%	/	/	/
COc1cc(/C=N/NC(N)=S)ccc1OCC(=O)Nc1ccc(C)c(C)c1	-7%	-13%	-5%	1%	-19%	7%	/	/	/
O=C(NCc1ccco1)c1c2c(nc3ccccc13)CCC2	28µM*	2%	18µM*	-6%	45µM*	?	?	/	?
Cc1nc2cc(-c3ccsc3-n3c(C)ccc3C)[nH]n2c(=O)c1Cl	2.8µM*	19%	16µM*	45µM*[quencher]	?	?	?	40µM*	?	ADP FP counter=32µM*
CCOC(=O)Nc1sc(C)nc1-c1ccccc1	i	0%	2%	5%	-13%	1%	/	/	/

Compound activity deposited in PubChem BioAssay by National Center for Advancing Translational Sciences (NCATS).
